Screens (PubChem)
ugtP null kill – compounds lethal to S. aureus RN4220 ugtP deletion mutant; OD600 growth, 16 h; growth inhibition, % (test concentration not listed); 0.54% of 330,000 active; in the data active means growth inhibition above about 68%;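 further: plate controls were untreated wells for no effect and antibiotic for full effect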
BJeLR lethal – BJeLR cell viability loss. BJeLR (HRASV12) viability, CellTiter-Glo ATP luminescence, 48 h. inhibition, % (concentration not given with the values). 0.17% of 300,000 active; in the data active means inhibition above about 50%
RN4220 kill – kills Staphylococcus aureus RN4220; S. aureus RN4220 growth, OD600, 16 h; inhibition, % (no concentration beside the values); 0.33% of 330,000 active; AID 1259311; in the data active means inhibition above about 85%;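 further: plate controls were untreated cells for no effect and reference antibiotic for full effect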
PfHsp40 yeast – compounds rescuing yeast from Plasmodium falciparum HSP40 toxicity. S. cerevisiae expressing PfHsp40, growth rescue, ATP luminescence. growth rescue, % at 12.5 µM. 0.68% of 340,000 active; in the data active means growth rescue above about 28%, passing the limit was not always enough;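 further: yeast W303a lacking pdr1 and pdr3 grown in galactose medium; growth measured after three days at 30 °C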
CCHFV vOTU inh – CCHFV vOTU protease inhibition | Pep-AMC fluorescence | inhibition, % at 11.5 µM | 0.55% of 370,000 active | AID 651958; in the data active means inhibition above about 30%; further: 0% = vehicle wells with enzyme and 100% = no enzyme wells
Active calls of the source: *; ? = inconclusive; / = no result given. Most compounds without a hit are left out; they make up all but 1.6% or so of the library.

SMILES	ugtP null kill	BJeLR lethal	RN4220 kill	PfHsp40 yeast	CCHFV vOTU inh
Cc1cccc(NC(=S)N=Nc2c(O)[nH]c3ccccc23)c1	95*	-5	99*	?	14
CCOC(=O)c1ccc(N2C(=O)CC(N3CCC(O)(c4ccc(Cl)cc4)CC3)C2=O)cc1 (stereo not drawn)	-3	2	5	534*	15
CC(=O)[C@@]1(O)CCC2C3CC(C)C4=CC(=O)CC[C@]4(C)C3CC[C@@]21C (stereo partly drawn)	-3	/	5	/	/
C[C@@]12CCC3[C@@](CCC4[C@@]3(C)CCC[C@@]4(C)C(=O)NCc3ccccc3)(CC1=O)C2 (stereo partly drawn)	4	/	10	346*	0
CC(C)Oc1cccc(C(=O)NC(=S)Nc2cccc(NC(=O)c3ccccc3Cl)c2)c1	-15	-4	11	0	8
CC(C)COc1ccc(C(=NO)c2ccccc2)cc1	86*	/	22	/	/
COC(=O)[C@]12C[C@H](CC(=O)NCc3ccccc3)C(=O)N(Cc3ccc4c(c3)OCO4)C1=C[C@H](C(C)(C)C)O[C@@H]2C	/	/	/	/	26
COc1ccc(Nc2nc(-c3cc4cccc(OC)c4oc3=O)cs2)cc1	-19	-9	2	0	17
Cc1ccc(SCCNC(=S)Nc2ccc(C)c(C)c2)cc1	-6	0	-1	97*	18
CCNC(=S)NNC(=O)c1cc(-c2ccc(OCC)cc2)nc2ccccc12	4	54*	6	-1	4
COc1ccc(NC(=O)CSc2ccc(-c3ccccn3)nn2)cc1OC	2	16	-3	215*	7
S=C1SCN(Cc2cccnc2)CN1Cc1cccnc1	/	46	/	309*	-8
Cc1nc(N2CCc3ccccc3C2)[nH]c(=O)c1Cc1ccccc1	/	-2	/	1	0
O=C(NC(=S)Nc1ccccc1N1CCCCC1)c1ccc(F)cc1Cl	91*	-16	-13	0	0
O=S(=O)(c1ccc(Cl)c(Cl)c1)c1snnc1-c1ccccc1	46	53*	24	6	/
COc1ccc(NCc2nc3ccccc3n2CCOc2ccccc2)cc1	-14	-2	16	1	3
CCCCC[n+]1cccc2c3ccccc3ccc21	/	27	/	0	-101
C/C(CC(=O)Nc1ccccn1)=N\NC(=O)c1ccccc1O	/	-2	/	234*	-19
CC(C)C(NC(=O)c1c(F)cccc1F)C(=O)N1CCN(c2ncccn2)CC1 (stereo not drawn)	4	/	4	0	9
C#CCNC(=O)C1=CC(c2ccc3c(c2)OCO3)CC(OCc2ccc(CO)cc2)O1 (stereo not drawn)	-3	/	3	/	/
Cc1c(NC(=S)NN=C/C=C/c2ccccc2)c(=O)n(-c2ccccc2)n1C	6	/	1	/	/
CC(=NNc1ccc(C)c(Cl)c1)c1ccncc1	-4	/	-5	/	/
CCOC(=O)CC1c2ccccc2S(=O)(=O)N1Cc1cc(OC)c(OC)c(OC)c1 (stereo not drawn)	7	/	6	/	/
NC(=S)N=Nc1c(O)[nH]c2ccc(F)cc12	-5	-3	5	1	13
OCC12CO[C@@H]3c4ccccc4[C@H](OC1)N32 (stereo partly drawn)	1	-4	1	45*	18
SMILES	ugtP null kill	BJeLR lethal	RN4220 kill	PfHsp40 yeast	CCHFV vOTU inh
O=C(CCl)N1c2ccccc2OCC1c1ccccc1 (stereo not drawn)	95*	2	40	1	12
CCCCCc1c(-c2ccc(F)cc2F)ncn1CCc1ccccc1OC	/	/	/	/	21
O=c1c2ccccc2sn1-c1ccc(F)cc1	47	/	29	102*	-9
CN1CCN(S(=O)(=O)c2ccc(NC(=S)NC(=O)c3ccccc3)cc2)CC1	46	1	-2	-1	13
O=C1N/C(=N/N=Cc2ccc(F)cc2)SC1c1ccccc1 (stereo not drawn)	4	/	2	/	/
CCCCc1cc(=O)oc2c(CN(C)C)c(O)ccc12	5	-7	5	-1	-295
COc1ccc(N(C(=O)CCl)C(C(=O)NCCc2ccccc2)c2cccs2)cc1Cl (stereo not drawn)	8	139*	36	2	12
O=C1c2cccc3cccc(c23)C(=O)N1CCN1CCN(C(=S)Nc2ccc(Cl)cc2)CC1	-5	-8	-1	-1	7
O=C(Nc1ccc(Cl)c(Cl)c1)OCc1cccnc1	100*	-4	100*	-1	14
NC1CCN(c2c(F)cc3c(=O)c(C(=O)O)cn(C4CC4)c3c2Cl)C1 (stereo not drawn)	100*	-8	100*	2	7
Nc1nc(Cn2nnc(-c3ccccc3Cl)n2)nc(N2CCOCC2)n1	0	-7	1	0	-7
CCC(C)Sc1cc(-c2nc3ccccn3c2NC2CCCCC2)ccc1OC (stereo not drawn)	99*	-5	100*	?	-5
Nc1nc(SCC(=O)Nc2ccc(S(N)(=O)=O)cc2)n[nH]1	6	-1	-1	-1	-4
Cc1ccc(-c2nc3ccccc3c(=O)n2O)cc1	0	1	5	132*	4
CCCCCCCCC(=O)NN=C(C)c1ccc(O)cc1O	-10	/	-7	/	/
CC(O)C1CNC(=O)C(=O)N1CC1CCCCC1 (stereo not drawn)	7	/	5	/	/
O=C(Nc1ccccc1)c1ccc2nc(-c3ccco3)c(-c3ccco3)nc2c1	-10	4	18	1	48*
CC(C)C(=O)NC(c1cccs1)c1cc([N+](=O)[O-])c2cccnc2c1O (stereo not drawn)	76	0	68	1	/
Cc1ccc(C[n+]2c(-c3ccc(C)cc3)cc(-c3ccc(C)cc3)cc2-c2ccc(C)cc2)cc1	101*	60*	101*	?	/
Fc1cccc(CCN2CCNCC2CC2CCCCC2)c1 (stereo not drawn)	3	/	-1	/	/
NC(=O)C(CC(=O)O)NC(=O)C1CCOc2c(I)cc([N+](=O)[O-])cc2C(=O)NC(CCC(=O)O)C(=O)NC(CO)C(=O)N1 (stereo not drawn)	1	/	8	/	/
COc1ccc(NC(=O)NC(C)(C(F)(F)F)C(F)(F)F)cc1	1	-3	1	0	1
O=C(Nc1cccnc1)Nc1ccccc1Cl	-3	3	5	0	-2
CCc1nnc(NC(=O)c2ccc(S(=O)(=O)N(CC)Cc3ccccc3)cc2)o1	5	-2	43	172*	7
O=C(NN=C/C=C\c1ccccc1[N+](=O)[O-])c1cccs1	4	/	2	/	/
O=C(Nc1ccccc1C(=O)O)c1cccc(NC(=O)c2ccco2)c1	5	-11	3	0	15
Cc1nc(-c2ccc(S(=O)(=O)Nc3ccc(Br)cc3Cl)s2)cs1	83	1	96*	26*	6
C=CCOC(=O)C1=C(C)NC(SC)=C(C#N)C1c1ccc(OCC)cc1 (stereo not drawn)	91*	4	-2	1	8
